Consider 69 sequences from PubChem BioAssay AID1347426 (Functional Genomics Laboratory (NCATS/FGL), 2020).

Out of some 31,000 sequences screened, about 1,400 (4.5%) were called active. Shown is part of a subset that was picked to be rich in actives. Values without a mark were called inactive.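 Rule for the calls: active = median seed-adjusted z-score above 1 or below -1; inactive = the rest.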

The test can be described thus: Novel Modifiers of Survival Motor Neuron (SMN) Protein: Gene Identification via Genome-wide siRNA Screen.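 Note: luminescence tracks full-length SMN protein made from the SMN2 reporter.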 Particulars: HEK293T SMN2-luciferase reporter, siRNA knockdown, 72 h; actives lie on both sides. The source says: Spinal muscular atrophy (SMA) is the most common neuromuscular autosomal recessive disorder and one of the leading genetic causes of infant death. SMA results from mutations inducing loss of function or deletion in the survival of motor neuron-1 gene (SMN1), leading to deficiency of the survival motor neuron (SMN) protein. Although a second nearly identical gene, SMN2, is retained in humans, its expression primarily produces an aberrantly spliced isoform that is largely unstable and quickly degraded. We performed a genome-wide RNAi screen using a cell-based reporter assay to identify genes and pathways that modulate SMN protein stability. The screen identified over 200 genes that led to the greatest increase or decrease in luciferase expression.
Using HEK293T cells stably expressing a luciferase reporter that combines the promoter and splicing based cassettes in tandem with the major portion of the native SMN2 cDNA with luciferase, we performed a genome-wide RNAi screen to identify modulators of SMN protein levels. Luciferase is expressed when full-length SMN protein is generated with luminescence signal proportional to SMN protein levels. Our luciferase-based reporter assay was used to screen Ambion Silencer Select Human Druggable Genome siRNA library (10418 genes, 3 unique siRNAs per gene) using lipid-based reverse transfection.
Briefly, 1 pmol of each siRNA was spotted to a well of a 384-well plate (Corning, Corning, NY) and 20 microL of serum-free DMEM containing […] of Lipofectamine RNAiMax (Life Technologies, Carlsbad, CA) was then added to each well. Transfected cells were maintained at 37 degrees C in 5% CO2 for 72 hours, 20 microL of ONE-Glo Reagent (Promega) was added to wells for luciferase quantification. Raw luminescence reads were normalized to Ambion(R) Silencer(R) Negative Control #2 siRNA, then log10 transformed. A robust statistical measure of median absolute deviation (MAD) to standardize siRNA activities from each screen. Common Seed Analysis was used to help prioritize clean hits as opposed to those appearing to arise from seed based off-target effects. Candidate modulators were defined as the genes having a MAD score greater than 1.0 or less than -1.0.
In the case of CCAUAGUAGUGACUACCAUTT against GRIA3, the median seed-adjusted z-score is -0.358. As for GGUCUACCGGAUUAUCACATT against BRD2, the median seed-adjusted z-score was -0.242. The figure for CCAGGUUUAUGUAGAAGUUTT against NMI is 0.982. The figure for CUAUAACUGUUCGUGCUUATT against USP47 is 0.3; for ACUAACAUCCCAGACUUUATT against VWA1 it is 0.289.

In the case of UGGAAUCUGUGGUAAAGAATT against HGS, the median seed-adjusted z-score is 1.16 (active).

Consider CAAAGAGAUUUGUACAGAUTT against ZNF140, for which the median seed-adjusted z-score is 0.587. Then CAAAGGACCCAAUAGAAUUTT against GUCY2F, with 0.188; and GUUAUCCUCUAAUUGAUAATT against B3GALNT1, with 0.128; and AGACCAACCCUGGUACUUUTT against SRMS, with -1.58 (active). The figure for CAGAUGAAGUGAUCGGUGATT against CIITA is -0.109; for GAGAAGAUGUGGACAUACATT against GRIA1 it is 0.927; for GCAUUUCACCAUUCAAACATT against PCSK9 it is 0.146. The figure for GGAUCGGGUUUACUCAGAATT against ACTR6 is 0.189; for CAUACUUUUUGGAUAGACATT against MTX1 it is -0.159. Take GCCUAGAGGACUACAAGAATT against FZD8: the median seed-adjusted z-score was -0.177.

Regarding CAUCAAGCCUCAUCUAAUATT against CHD1, the median seed-adjusted z-score is -1.03 (active). The figure for CACCAACUAAUGUUACAAUTT against IFNGR1 is -0.279; for GGGAUCAACUUAGAAGAGATT against POU6F1 it is 0.978; for CGGUAAUAGCAAUUCAGCATT against HEATR6 it is 0. The figure for GGAGAGCUGUGAAAAGUCATT against CCR8 is -0.206; for GUGAAGAUGUGGUCCUGAATT against PTK2B it is 1.71 (active); for CCACCUUUGCAACGCGGAATT against TPSD1 it is 0.0848. For GAGGUAAGAUGGAUGAAGATT against ACSM1, the median seed-adjusted z-score is 0.658. Turning to CAACGGCUUCUGUCAUUUATT against SUCLG1, the median seed-adjusted z-score was -0.63. Then GCAGCUGUUUGGAACCAAATT against TRIM47, with 0.707; and CGAGAAAUUGCACAACCGATT against NACC1, with 1.59 (active); and GAGAGAAUCAUUACGAAAATT against MTMR2, with 0.495. The figure for CCCUGGUAGUUCCACACCATT against CRHBP is -0.0443.

In the case of AGGCCGCUGUGGACAUCAATT against CASKIN1, the median seed-adjusted z-score is 0.555. The figure for GGAUCAGUUUGACAGUUUUTT against RNPEP is -0.236; for CGUCAGUGCUUCGCAUACATT against ZBTB45 it is 0; for CGACACCAGGAGUACCUCUTT against IKBKE it is 0.122.

As for AGGUUUGGCUCAACUCUGATT against P2RX2, the median seed-adjusted z-score was 0.0454.

Regarding GGGUCAUCAGUAGCAUUGATT against YWHAG, the median seed-adjusted z-score was 1.98 (active). The figure for GCUGCAUUGUGGGUGAUGATT against PTGIR is -0.0806; for GUGUCUCUGCUCUAAGUAATT against B4GALT1 it is 0; for UCGAGGAAAUGAUCCGGGATT against GALE it is -0.153. Then CGAGUUACUUUUCAGCUAATT against MYH4, with -1.8 (active); and GGACAUCGAAAAGUUAGUATT against MX2, with -0.0346. The figure for AAGUGGGAGUUACAUUAAATT against DLGAP2 is 0.295; for GAAUGGUCCUAUAUCUCAATT against LARP5 it is -0.144; for CGUGUUAGUGAAUAAAGUATT against ZNF771 it is 0.108.

Turning to CAGAUUGUCUGAUUCGAUUTT against TRIP11, the median seed-adjusted z-score was 0.333. Then UAAAAUCUAGGGAUCCAAUTT against POLR2K, with -3.72 (active). The figure for CCAUCUCUUUGGUAGUACUTT against TBC1D23 is 0.0932; for GAUGGAAGAUGGAACGGUUTT against CDC42BPA it is 0.257; for GGCUUAUGGAGGACCCUAUTT against NCOR1 it is 0.0767. Then CCACGAAGAAUGGAUUGAATT against TRIO, with 0.42; and GCUUCUAUUUAGUCACGAATT against AKAP9, with -1.22 (active); and GAUUAGAUCUAAACAAUCUTT against TTRAP, with -0.33. On to CGGCCGAAGUAGUAAAAGATT against ADA, for which the median seed-adjusted z-score was -0.242. Regarding CCAUCUCCAGUUGUAUUUUTT against CHKA, the median seed-adjusted z-score was -0.558.

On to GGGUGUCUGCGAUUAUCUUTT against WDFY1, for which the median seed-adjusted z-score is 0.979.

Regarding CUGUACAACGUCAACCUCATT against SCNN1D, the median seed-adjusted z-score was -1.8 (active). For GGUUCUGAAAUGUUCGUCATT against ZDHHC22, the median seed-adjusted z-score was 0.00446. The figure for CCACGAUCGUUCACAAGGATT against KCTD4 is 0.649; for AGGAGUCCCUAAUGCUACATT against TRIM74 it is 0.0932; for GGAAGACUCAUUGAACAUATT against CASP1 it is -0.331. GUACAGGCCCUACAUCAUUTT against LRP5: the median seed-adjusted z-score was -1 (active). Regarding GGAGGGAUAUGUUCCACGUTT against TP53BP2, the median seed-adjusted z-score is 0.157. Then GACAAAAAGUCCAACCCUATT against CYB5R3, with -0.901; and GAACUAGGAUUUCAUAGCATT against LGR5, with 0; and GUACGUCCAUUAUGGAGAATT against GPR82, with -0.83. The figure for GUGUAGGGAUAGUUACCAATT against ZNF518A is -0.252; for AGCCCUUGACCUUAUCUAATT against CSTB it is 1.08 (active). Then GCAAGCUGCUGAUCGAGUUTT against KAT5, with 0.32. Turning to AGAAUGUGCGGCUUAUUGATT against CCDC88B, the median seed-adjusted z-score was -0.153. The figure for GCUGGUCCCUUGGAUAAGATT against MED1 is -0.855.
